Screening results: PubChem BioAssay, SRMLSC
A selection: hits, their analogues and other compounds. The true share with any hit is near 6.5%.
A340 absorber: compounds absorbing at 340 nm; compound absorbance at 340 nm, fold over control; fold change at 10 µM; 65,000 tested, under 10 active; AID 708;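 active = at 10 µM dose, initial 340 nm absorbance at least 2 fold that of control wells; inactive = change under 2 fold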;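 also: initial absorbance extrapolated from kinetic A340 decline of NADH oxidation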
Autofluor 339: intrinsic fluorescence of library compounds, ex339/em460 – biochemical, MLSMR library, data from DPM-DC assay, artefact control, profiling panel; fluorescence fold increase at 10 µM; 5.5% of 65,000 active; compound autofluorescence, ex339/em460 nm, NADH buffer; stronger effect = higher value; 1 = no-compound wells, NADH background;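 active = at 10 µM, mean starting fluorescence two-fold or more over control wells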;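 also: signal is the first read of a kinetic run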
DPM-DC inhibit: S. pneumoniae DPM-DC inhibition. calls only at 10 µM. purified DPM-DC, PK/LDH coupled NADH fluorescence. 0.49% of 65,000 active;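 active = the 320 compounds with the highest percent inhibition in the single-dose primary screen, excluding strongly autofluorescent ones, cut at about 32% in these data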;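 also: kinetic rate of NADH fluorescence loss reporting ADP formed by the decarboxylase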
NADH enzymes: blocks coupling enzymes of NAD/NADH assays. coupled PK/LDH NADH assays, four targets. IC50, µM (top dose mostly 10 µM), for the others: at the highest dose inhibition. 0.02% of 65,000 active;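 active = single-dose screening hits from any of four coupled enzyme assays that gave an IC50 when retested across doses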;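 also: the DPM-DC format reads NADH fluorescence rather than 340 nm absorbance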
Spn PMK inh: inhibitors of Streptococcus pneumoniae phosphomevalonate kinase; purified PMK, PK/LDH-coupled NADH absorbance 340 nm; 0.49% of 65,000 active; inhibition, % at 10 µM;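 active = top-ranked compounds by inhibition in the single 10 µM screen, taking a fixed number of the strongest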;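 also: 0% = full reaction with DMSO carrier and 100% = background rate without enzyme reaction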
MK inhibit: blocks S. pneumoniae mevalonate kinase; purified MK, PK/LDH-coupled NADH absorbance 340 nm; inhibition, % at 10 µM; 0.48% of 65,000 active; AID 555;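 active = ranked among the strongest by inhibition in the single 10 µM screen, a fixed top-ranked set picked for dose follow-up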
* hit, by the source's call.

Screening CCOC(=O)c1oc2ccccc2c1NC(=O)c1ccc(S(=O)(=O)N2CCCC2)cc1 returned A340 absorber 1, Autofluor 339 2.5*, DPM-DC inhibit inactive, NADH enzymes 7%, Spn PMK inh 14 and MK inhibit 7.
Screening CCOc1ccc2cc(C#N)c(SCC(=O)N3CCOCC3)nc2c1 returned A340 absorber 1, Autofluor 339 2.7*, NADH enzymes 3%, Spn PMK inh 3 and MK inhibit 11.
`COCCNC(=O)c1c(N)n(CCCn2ccnc2)c2nc3ccccc3nc12` gave A340 absorber 1.1, Autofluor 339 3.8*, NADH enzymes 12%, Spn PMK inh 13 and MK inhibit 10.
`Cc1nc2nc(-c3ccccc3)cn2nc1C` gave A340 absorber 1.1, Autofluor 339 2.2*, NADH enzymes 4%, Spn PMK inh 0 and MK inhibit 8.
Screening C=CCN1CCN(C(c2cc(OC)ccc2OC)c2nnnn2CC2CCCO2)CC1 (configuration not stated) returned A340 absorber 0.99, Autofluor 339 1, DPM-DC inhibit inactive, NADH enzymes 9%, Spn PMK inh 17 and MK inhibit 11.
Screening CCCNS(=O)(=O)c1ccc(OCC(=O)NCc2ccc3c(c2)OCO3)cc1 returned A340 absorber 0.97, Autofluor 339 1, DPM-DC inhibit inactive, NADH enzymes 12%, Spn PMK inh 14 and MK inhibit 6.
O=C(CSc1nc(-c2ccccc2)cs1)N1CCN(C(=O)c2ccco2)CC1 was read as A340 absorber 0.91, Autofluor 339 1.1, DPM-DC inhibit inactive, NADH enzymes 10%, Spn PMK inh 29* and MK inhibit 0.
`Cn1c(=O)c2c(nc(SCCN3CCCCC3)n2Cc2ccccc2)n(C)c1=O` gave A340 absorber 1.1, Autofluor 339 1.1, DPM-DC inhibit inactive, NADH enzymes 3%, Spn PMK inh 7 and MK inhibit 3.
Screening Cc1nc(C)c(C(=O)C2=C(O)C(=O)N(CCCN(C)C)C2c2ccco2)s1 (configuration not stated) returned A340 absorber 1.1, Autofluor 339 1.1, DPM-DC inhibit inactive, NADH enzymes 7%, Spn PMK inh 9 and MK inhibit 12.
Screening Cc1ccc(NC(=O)N(Cc2ccc3c(c2)OCO3)Cc2cc3cc4c(cc3[nH]c2=O)OCCO4)cc1 returned A340 absorber 1.1, Autofluor 339 1.4, DPM-DC inhibit inactive, NADH enzymes 3%, Spn PMK inh 8 and MK inhibit 0.
`CC(=O)Nc1cccc(NC(=O)c2oc3ccccc3c2C)c1` gave A340 absorber 1, Autofluor 339 1.1, DPM-DC inhibit inactive, NADH enzymes 1%, Spn PMK inh 0 and MK inhibit 11.
For O=C(Nc1ccc(-c2nc3ncccc3o2)cc1)c1ccc(Br)o1 the results were A340 absorber 1.1, Autofluor 339 2, NADH enzymes 7%, Spn PMK inh 0 and MK inhibit 8.
Screening Cc1ccc2cc(CN(CC3CCCO3)C(=O)c3ccco3)c(=O)[nH]c2c1C (configuration not stated) returned A340 absorber 0.99, Autofluor 339 1.2, DPM-DC inhibit inactive, NADH enzymes 2%, Spn PMK inh 7 and MK inhibit 0.
`CC1=C(C#N)C(c2cccnc2)C2=C(CC(C)(C)CC2=O)N1` (configuration not stated) gave A340 absorber 1.1, Autofluor 339 2.1*, NADH enzymes 11%, Spn PMK inh 14 and MK inhibit 7.
`CC(C(=O)Nc1nc2ccccc2[nH]1)N1C(=O)C2CC=CCC2C1=O` (configuration not stated) gave A340 absorber 1, Autofluor 339 1.1, DPM-DC inhibit inactive, NADH enzymes 5%, Spn PMK inh 12 and MK inhibit 0.
COCCNC(=O)c1cc2c(=O)n3cccc(C)c3nc2n1C was read as A340 absorber 1.1, Autofluor 339 2.1*, NADH enzymes 4%, Spn PMK inh 4 and MK inhibit 4.
`Clc1ccc(SCCn2ccnc2)cc1` gave A340 absorber 0.99, Autofluor 339 1, DPM-DC inhibit inactive, NADH enzymes 4%, Spn PMK inh 0 and MK inhibit 41*.
Screening CCOCCCn1cnc2c(c1=O)c1nc3ccccc3nc1n2-c1ccc(C)cc1 returned A340 absorber 1.1, Autofluor 339 1.2, DPM-DC inhibit inactive, NADH enzymes 9%, Spn PMK inh 12 and MK inhibit 14.
For N#Cc1c(-c2ccco2)cc(-c2ccccn2)nc1N the results were A340 absorber 1.1, Autofluor 339 3.7*, NADH enzymes 5%, Spn PMK inh 6 and MK inhibit 3.
`COc1ccc(S(=O)(=O)N2CCC(C(=O)Nc3ccccc3C)CC2)c2cccnc12` gave A340 absorber 1, Autofluor 339 1.1, DPM-DC inhibit inactive, NADH enzymes 1%, Spn PMK inh 0 and MK inhibit 4.
Screening Cc1c(C(=O)Nc2ccc(-n3cnnn3)cc2)oc2ccccc12 returned A340 absorber 1.1, Autofluor 339 3.8*, NADH enzymes 12%, Spn PMK inh 10 and MK inhibit 13.
COc1ccc(OC)c2c(N3CC(C)OC(C)C3)cc(C(F)(F)F)nc12 (configuration not stated) was read as A340 absorber 1, Autofluor 339 2.1*, DPM-DC inhibit inactive, NADH enzymes 14%, Spn PMK inh 20 and MK inhibit 5.
`Cc1cc(NCCCN2CCOCC2)n2c(nc3ccccc32)c1C#N` gave A340 absorber 1, Autofluor 339 5*, NADH enzymes 15%, Spn PMK inh 8 and MK inhibit 22.
Screening CCOC(=O)CSc1n[nH]c(-c2cccnc2)n1 returned A340 absorber 1, Autofluor 339 1, DPM-DC inhibit inactive, NADH enzymes 9%, Spn PMK inh 25* and MK inhibit 0.
For CC(C)(C)CC(=O)Nc1nnc(-c2cccs2)s1 the results were A340 absorber 1.1, Autofluor 339 1.3, DPM-DC inhibit active, NADH enzymes 17%, Spn PMK inh 14 and MK inhibit 0.
O=c1c2[nH]c3cccc(Cl)c3c2ncn1Cc1ccncc1 was read as A340 absorber 1, Autofluor 339 1.5, DPM-DC inhibit inactive, NADH enzymes 4%, Spn PMK inh 1 and MK inhibit 12.
Screening COc1ccc(OC)c(S(=O)(=O)NCCC2=CCCCC2)c1 returned A340 absorber 0.99, Autofluor 339 1, DPM-DC inhibit inactive, NADH enzymes 3%, Spn PMK inh 14 and MK inhibit 0.
COc1ccc(C2C3=C(CCCC3=O)Nc3nc4ccccc4n32)cc1OC (configuration not stated) was read as A340 absorber 1.2, Autofluor 339 3*, NADH enzymes 8%, Spn PMK inh 6 and MK inhibit 10.
